Values joined by “and” are separate entries in the source; they are usually repeats but may differ in a detail not shown here. Equal entries are not always repeated.

The test relates to HGGX39 (paediatric high-grade glioma line). Description: growth inhibition (% activity, log2 RLU normalised to DMSO / staurosporine); higher = more growth inhibition. To be noted: 33 µM. An outline of the steps: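 The growth-inhibition value is the median over replicates. pHGG cell lines and H9-derived neural stem cells on Geltrex-coated 384-well plates received approved drugs by pin tool at a single final concentration of about 33 μM, in triplicate, for 7 days at 37 °C, 5% CO2. CellTiter-Glo luminescence was log2-transformed and normalised per plate to % activity between solvent and positive control wells.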
Take `Cc1ccccc1N1C(=O)c2cc(S(N)(=O)=O)c(Cl)cc2NC1C` (stereo not given): the growth inhibition was -1.7%.

Take `Cc1cc(NS(=O)(=O)c2ccc(N)cc2)no1`: the growth inhibition is -2.37%.

Take `COC(=O)C1=C(C)NC(C)=C(C(=O)OC2CCCN(Cc3ccccc3)C2)C1c1cccc([N+](=O)[O-])c1` (stereo not given): the growth inhibition amounted to 6.94%.

Regarding `CC(C)/N=c1\cc2n(-c3ccc(Cl)cc3)c3ccccc3nc-2cc1Nc1ccc(Cl)cc1`, the growth inhibition worked out at 10%.

On to `O=C(OCC(O)CO)c1ccccc1Nc1ccnc2cc(Cl)ccc12` (stereo not given), for which the growth inhibition turned out to be 3.28%.

`O=C(O)CSCC(=O)NC1CCSC1=O` (stereo not given): the growth inhibition was determined as 0.576%.

Consider `C=C1CC[C@H](O)C/C1=C/C=C1\CCC[C@]2(C)[C@@H]([C@H](C)/C=C/[C@H](C)C(C)C)CC[C@@H]12`, for which the growth inhibition is 7.46%.

As to `COC(=O)Nc1nc2cc([S+]([O-])c3ccccc3)ccc2[nH]1` (stereo not given), the growth inhibition was 4.89%.

Consider `CN(C)[C@@H](CCOc1cccc2ccccc12)c1ccccc1`, for which the growth inhibition is 5.09%.

`O=c1c(-c2ccc(O)cc2)coc2cc(O)cc(O)c12`: the growth inhibition is 4.09%.

Turning to `O=C1CCc2cc(OCCCCc3nnnn3C3CCCCC3)ccc2N1`, the growth inhibition was found to be 7.05%.

Regarding `C[C@@](Cc1ccc(O)c(O)c1)(NN)C(=O)O`, the growth inhibition was -0.733%.

On to `CCc1ccc(CCOc2ccc(CC3SC(=O)NC3=O)cc2)nc1` (stereo not given), for which the growth inhibition was -0.303% and 4.55%.

As to `CC(C[N+](C)(C)C)OC(N)=O` (stereo not given), the growth inhibition is -1.35%.

For the compound `CN(C)CCOc1ccc(/C(=C(/CCCl)c2ccccc2)c2ccccc2)cc1`, the growth inhibition worked out at 5.94%.

With `CCNC(=O)CCC/C=C\C[C@@H]1[C@@H](/C=C/[C@@H](O)CCc2ccccc2)[C@H](O)C[C@@H]1O`, the growth inhibition was found to be 3.66%.

For `CO[C@H]1O[C@@H]2O[C@@]3(C)CC[C@H]4[C@H](C)CC[C@@H]([C@H]1C)[C@@]24OO3`, the growth inhibition was 3.99%.

In the case of `N=C(N)NS(=O)(=O)c1ccc(N)cc1`, the growth inhibition was determined as 3.26%.

As to `CNC[C@H](O)c1cccc(O)c1`, the growth inhibition turned out to be 4.28%.

Regarding `CC(C)(C)NCC(O)c1ccc(O)c(CO)c1` (stereo not given), the growth inhibition is -1.15%.

Regarding `C=C1[C@H](CO)[C@@H](O)C[C@@H]1n1cnc2c(=O)[nH]c(N)nc21`, the growth inhibition came out at 0.038%.

For the compound `CC(C)(C(=O)O)c1ccc(C(O)CCCN2CCC(C(O)(c3ccccc3)c3ccccc3)CC2)cc1` (stereo not given), the growth inhibition came to 2.4%.

On to `NCCS`, for which the growth inhibition was -2.78%.

With `CCCc1nn(C)c2c(=O)[nH]c(-c3cc(S(=O)(=O)N4CCN(C)CC4)ccc3OCC)nc12`, the growth inhibition stood at 0.834%.

For `COC1C(O)CC(=O)OC(C)CC=CC=CC(OC2CCC(N(C)C)C(C)O2)C(C)CC(CC=O)C1OC1OC(C)C(OC2CC(C)(O)C(O)C(C)O2)C(N(C)C)C1O` (stereo not given), the growth inhibition worked out at 1.26%.

The record behind these values is the supplement of paper PMC8253809.
